Assay [1] can be described thus: NCI Yeast Anticancer Drug Screen. Data for the rad50 strain (AID 155).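 Also: 0% = growth of vehicle-only cultures of the same strain.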 The conditions noted are these: S. cerevisiae rad50 strain growth inhibition; at 50.0 µM; stronger effect = higher value. The gist of the method:
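Genetically altered yeast (DNA repair pathway); compound treatment; growth inhibition vs vehicle ctrl.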

Assay [2] in a line: NCI Yeast Anticancer Drug Screen. Data for the mec2-1 strain (AID 157). Conditions: S. cerevisiae mec2-1 strain, stronger effect = higher value. The gist of the method:
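Mutant yeast (mec2-1) grown with compound; growth inhibition relative to vehicle control reported.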

The nature of assay [3]: NCI Yeast Anticancer Drug Screen. Data for the cln2 rad14 strain (AID 165).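 Also: 0% = growth equal to vehicle treated cultures.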 Conditions: S. cerevisiae cln2 rad14 strain, stronger effect = higher value. The method in brief: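 Readout is yeast growth inhibition versus vehicle-treated controls, using a strain with cln2 and rad14 alterations exposed to compound.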
The nature of assay [4]: NCI Yeast Anticancer Drug Screen. Data for the bub3 strain (AID 167). Conditions: S. cerevisiae bub3 mutant strain, stronger effect = higher value. The method in brief: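 Yeast carrying a defined mutation is treated with each compound, and growth is compared with that of vehicle-exposed cells to give inhibition.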
Assay [5] in a line: NCI Yeast Anticancer Drug Screen. Data for the mlh1 rad18 strain (AID 175). The conditions noted are these: S. cerevisiae mlh1 rad18 strain growth inhibition, stronger effect = higher value. The method in brief:
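Genetically defined yeast (DNA repair-deficient) exposed to compounds; growth inhibition determined relative to vehicle.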

Assay [6] is described as follows: NCI Yeast Anticancer Drug Screen. Data for the sgs1 mgt1 strain (AID 161).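 Also: 0% = growth of cultures given vehicle only.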 Conditions: S. cerevisiae sgs1 mgt1 strain, stronger effect = higher value. The gist of the method:
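Percent growth inhibition was derived by comparing compound-exposed mutant yeast with vehicle-exposed cultures. The strain carries alterations in DNA damage repair.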

Where [7] appears, read: at 5.0 µM (retest, dose inferred, filed as 0.5).
[8] abbreviates: at 50.0 µM (retest, dose inferred, filed as 5.0).

Several values for one entry are separate records, joined by “and”; a condition that tells them apart may be missing. Equal values may be shown once. Compounds without any hit were thinned out: in the full panel of roughly 79,000, 15% have a hit. A number with no mark means an inactive call. Activity calls are given as the source filed them. Rule as the data show it: active = growth inhibition above about 70%; inactive = the rest.

Take `OC1(CN2CCCCC2)N=C(c2ccccc2)c2ccsc2-n2cccc21` (configuration not stated): the growth inhibition is -19.6% in assay [1]; -22.6% in assay [2] (at 50.0 µM); 22.2% in assay [3] (at 50.0 µM); -11.5% in assay [4] (at 50.0 µM); -3% in assay [5] (at 50.0 µM).
On to `C(=Nc1ccccc1)C1CCCC[N-]1.C(=Nc1ccccc1)C1CCCC[N-]1.[Cu+2].[O-][Cl+3]([O-])([O-])O` (configuration not stated), for which the growth inhibition is 90.5% (active) in assay [1]; 83.6% (active) in assay [2] (at 50.0 µM); 92.5% (active) in assay [3] (at 50.0 µM); 74.2% (active) in assay [4] (at 50.0 µM); 88% (active) in assay [5] (at 50.0 µM).
In the same order, the values of `OCC12COCN1COC2` are 8.4%, -15.9%, -14%, -0.4% and -31.9%.
In the case of `O=[As](O)(O)c1cc(F)ccc1F`, the growth inhibition is -5.75% in assay [1]; -4.3% in assay [2] (at 50.0 µM); -11.4% in assay [6] (at 50.0 µM); -15.3% in assay [3] (at 50.0 µM); -8.3% in assay [5] (at 50.0 µM).
For `CSc1sc2ccccc2[s+]1`, the growth inhibition in assay [1] was -10.8%; in assay [2] (at 50.0 µM), -5.4%; in assay [3] (at 50.0 µM), 10.6%; in assay [4] (at 50.0 µM) it was 9.55%; in assay [5] (at 50.0 µM) it was 3.35%.
On to `S=P(Nc1ccccc1Cl)(Nc1ccccc1Cl)c1ccccc1`, for which the growth inhibition in assay [1] was 30.3%; in assay [2] (at 50.0 µM), 25.8%; in assay [6] (at 50.0 µM) it was 39.9%; in assay [3] (at 50.0 µM), 37.9%; in assay [5] (at 50.0 µM), 21%.
Take `CCC[CH2][Sn]1([CH2]CCC)[O]CC(COc2c(Cl)cc(Cl)cc2Cl)[O]1` (configuration not stated): the growth inhibition is 92% (active) in assay [2] (setting [7]); 92% (active) in assay [2] (setting [8]); 91.3% (active) in assay [2] (at 50.0 µM); 97% (active) in assay [6] (setting [7]); 97% (active) in assay [6] (setting [8]); 90.2% (active) in assay [6] (at 50.0 µM). In addition, the growth inhibition was 89% (active) in assay [3] (setting [7]); 89% (active) in assay [3] (setting [8]); 90% (active) in assay [3] (at 50.0 µM); 89% (active) in assay [4] (setting [7]); 89% (active) in assay [4] (setting [8]); 92.5% (active) in assay [4] (at 50.0 µM). Also, the results for the growth inhibition in assay [5] (setting [7]), in assay [5] (setting [8]) and in assay [5] (at 50.0 µM) were 91% (active), 91% (active) and 89.8% (active), respectively.
With `N/C(=N\S(=O)(=O)c1ccccc1)N[N+](=O)[O-]`, the growth inhibition in assay [1] is 5.15% and -5.6%; in assay [6] (at 50.0 µM) it was -9.05% and -5.2%; in assay [3] (at 50.0 µM), -39.2% and -2.6%; in assay [4] (at 50.0 µM) it was -9.25% and 7.05%; in assay [5] (at 50.0 µM), 4.45% and -9.75%.
As for `O=[N+]([O-])c1ccc2c3c(cccc13)CC2`, the growth inhibition in assay [2] (setting [7]) was 3%; in assay [2] (setting [8]) it was 32%; in assay [2] (at 50.0 µM), 9.15%; in assay [6] (setting [7]), 11%; in assay [6] (setting [8]), 84% (active); in assay [6] (at 50.0 µM), 0.9%. Moreover, the growth inhibition is -1% in assay [3] (setting [7]); 48% in assay [3] (setting [8]); -4.15% in assay [3] (at 50.0 µM); 6% in assay [4] (setting [7]); 54% in assay [4] (setting [8]); 19.9% in assay [4] (at 50.0 µM). Besides, the growth inhibition is 25% in assay [5] (setting [7]), 90% (active) in assay [5] (setting [8]) and 18.4% in assay [5] (at 50.0 µM).
As for `CCOP(O)(=S)OCC`, the growth inhibition in assay [2] (at 50.0 µM) is 23.4% and 10.2% and 2.35%; in assay [6] (at 50.0 µM), 11.6% and 7.65% and -4.2%; in assay [3] (at 50.0 µM) it was -2.05% and 20.1% and 6.7%; in assay [4] (at 50.0 µM), -15.8% and -14.5% and -14%; in assay [5] (at 50.0 µM), 17% and 18.8% and 3.2%.
Turning to `O=C(O)C(=O)C(Cl)Br` (configuration not stated), the growth inhibition in assay [1] is 4.95%; in assay [6] (at 50.0 µM), -2.5%; in assay [3] (at 50.0 µM), -18%; in assay [4] (at 50.0 µM) it was 2.35%; in assay [5] (at 50.0 µM) it was 0.65%.
Regarding `c1cc[c]([Sn]([c]2ccccc2)[c]2ccccc2)cc1.c1cc[c]([Sn]([c]2ccccc2)[c]2ccccc2)cc1`, the growth inhibition in assay [2] (setting [7]) was 51%; in assay [3] (setting [7]) it was 9%; in assay [4] (setting [7]) it was 54%.
Regarding `CC(=O)Nc1c2sscc-2n(C)c1=O`, the growth inhibition was 99% (active) in assay [2] (setting [7]); 100% (active) in assay [2] (setting [8]); 94.9% (active) in assay [2] (at 50.0 µM); 99% (active) in assay [6] (setting [7]); 99% (active) in assay [6] (setting [8]); 94.6% (active) in assay [6] (at 50.0 µM). Besides, the growth inhibition was 98% (active) in assay [3] (setting [7]); 99% (active) in assay [3] (setting [8]); 93.2% (active) in assay [3] (at 50.0 µM); 97% (active) in assay [4] (setting [7]); 99% (active) in assay [4] (setting [8]); 94% (active) in assay [4] (at 50.0 µM). In addition, the growth inhibition is 99% (active) in assay [5] (setting [7]), 99% (active) in assay [5] (setting [8]) and 92.7% (active) in assay [5] (at 50.0 µM).
On to `CC1CC2OC(=O)C(CN3CC3)C2CC2(C)C(O)CC(O)C12` (configuration not stated), for which the growth inhibition in assay [2] (at 50.0 µM) is 30.3%; in assay [6] (at 50.0 µM), 32.5%; in assay [3] (at 50.0 µM) it was -4.1%; in assay [4] (at 50.0 µM) it was 10.3%; in assay [5] (at 50.0 µM) it was 26.1%.
The matching figures for `O=[N+]([O-])c1ccc(/C=C/c2ccc(Cl)c(S(=O)(=O)F)c2)c(Cl)c1`: -4.95%, -1.7%, 2.45%, 13% and -6.3%.
Take `CCOP(=S)(OCC)Oc1ccccc1`: the growth inhibition in assay [1] is -3.8%; in assay [6] (at 50.0 µM), -15.2%; in assay [3] (at 50.0 µM) it was -7.6%; in assay [4] (at 50.0 µM) it was -20.9%; in assay [5] (at 50.0 µM), 3.5%.
As to `c1cs[c]([Hg][c]2cccs2)c1`, the growth inhibition is 99% (active) in assay [2] (setting [7]); 76% (active) in assay [2] (setting [8]); 99.5% (active) in assay [2] (at 50.0 µM); 100% (active) in assay [6] (setting [7]); 97% (active) in assay [6] (setting [8]); 99.6% (active) in assay [6] (at 50.0 µM). In addition, the growth inhibition in assay [3] (setting [7]) was 97% (active); in assay [3] (setting [8]), 97% (active); in assay [3] (at 50.0 µM), 98% (active); in assay [4] (setting [7]) it was 100% (active); in assay [4] (setting [8]), 98% (active); in assay [4] (at 50.0 µM), 99.5% (active). In addition, the growth inhibition is 99% (active) in assay [5] (setting [7]), 95% (active) in assay [5] (setting [8]) and 99.5% (active) in assay [5] (at 50.0 µM).
As to `O=C(N/N=C/c1cc(Br)cc(Br)c1[O-])c1ccccc1O.O=C(N/N=C/c1cc(Br)cc(Br)c1[O-])c1ccccc1O.[Mn+2]`, the growth inhibition was 98% (active) in assay [2] (setting [7]); 96% (active) in assay [2] (setting [8]); 95.7% (active) in assay [2] (at 50.0 µM); 98% (active) in assay [6] (setting [7]); 93% (active) in assay [6] (setting [8]); 93.2% (active) in assay [6] (at 50.0 µM). Moreover, the growth inhibition is 93% (active) in assay [3] (setting [7]); 90% (active) in assay [3] (setting [8]); 97.3% (active) in assay [3] (at 50.0 µM); 96% (active) in assay [4] (setting [7]); 94% (active) in assay [4] (setting [8]); 96% (active) in assay [4] (at 50.0 µM). For the same molecule, the growth inhibition in assay [5] (setting [7]) is 96% (active); in assay [5] (setting [8]), 94% (active); in assay [5] (at 50.0 µM), 98% (active).
In the case of `CC(=O)OC1(C#N)CC2OC1C1NC21` (configuration not stated), the growth inhibition in assay [1] is 5.7%; in assay [6] (at 50.0 µM), 18.4%; in assay [3] (at 50.0 µM), 8.8%; in assay [4] (at 50.0 µM) it was -14.7%; in assay [5] (at 50.0 µM), -13%.
In the case of `C/C(=N\N=C(\[Se])N(C)C)c1ccccn1`, the growth inhibition was 89.9% (active) in assay [2] (at 50.0 µM), 89.7% (active) in assay [6] (at 50.0 µM), 89.3% (active) in assay [3] (at 50.0 µM) and 87.1% (active) in assay [4] (at 50.0 µM).
Take `O=[N+]([O-])c1ccccc1-c1ccccc1`: the growth inhibition in assay [1] is 24.3%; in assay [6] (at 50.0 µM) it was 7.05%; in assay [3] (at 50.0 µM), 13.2%; in assay [4] (at 50.0 µM), -21.8%; in assay [5] (at 50.0 µM), 2.25%.
As for `O=[As](O)(O)c1cc(N=Nc2ccc(-c3ccc(N=Nc4cc([As](=O)(O)O)c(O)cc4O)cc3)cc2)c(O)cc1O`, the growth inhibition is 44% in assay [2] (at 50.0 µM); 33.2% in assay [6] (at 50.0 µM); -19.7% in assay [3] (at 50.0 µM); -4.2% in assay [4] (at 50.0 µM); 25.4% in assay [5] (at 50.0 µM).
